# Experimental data as given in PubChem BioAssay AID2284161 (EPA ToxCast).
# The source made the active and inactive calls. The calls were made as follows: active = hit-call score of the fitted dose curve at least 0.9, where 1 is the maximum; inactive = score below 0.9.
# Biological target: human Serotonin Receptor 5-HT6 Agonism, HTR6 (gene 3362) (UniProt P50406)
# Assay: ERF_FR_GPCR_hHTR6: Eurofins (ERF) G Protein-Coupled Receptor (GPCR) Radioligand Binding LeadHunter Assay for human Serotonin Receptor 5-HT6 Agonism
# Experimental: ERF_FR_GPCR_hHTR6 is a biochemical, single-readout assay that uses extracted gene-proteins in a cell-free assay. Measurements were taken 2 hour after chemical dosing in a 96-well plate. See 5-HT6 Human Serotonin GPCR Binding (Agonist Radioligand) Assay, Cerep.ERF_FR_GPCR_hHTR6 is an assay component calculated from the ERF_FR_GPCR_hHTR6 assay. It is designed to measure radioligand binding using a type of binding reporter as detected by scintillation counting with radiometry technology.Data from the assay component ERF_FR_GPCR_hHTR6 was analyzed at the assay endpoint, ERF_FR_GPCR_hHTR6, in the positive analysis fitting direction relative to DMSO as the negative control and baseline of activity. Using a type of binding reporter, gain-of-signal activity can be used to understand changes in binding as they relate to gene HTR6. To generalize the intended target to other relatable targets, this assay endpoint is annotated to the gpcr intended target family, where the subfamily is serotonin.
# Human cells are incubated for 120 minutes at 37 C with [3H]LSD ligand (2 nM) and serotonin as control inhibitor. Test Sample Requirements: Minimum for 1) Screen: 60 ul of 10 mM stock -OR- 1 mg (pre-weighed) for 10 uM final testing. 2) Dose Response: 90 ul of 10 mM stock -OR- 1 mg (pre-weighed) for a top concentration at 10 uM.
# Chain of human Serotonin Receptor 5-HT6 Agonism, HTR6 (gene 3362) (P50406 whole entry, looked up): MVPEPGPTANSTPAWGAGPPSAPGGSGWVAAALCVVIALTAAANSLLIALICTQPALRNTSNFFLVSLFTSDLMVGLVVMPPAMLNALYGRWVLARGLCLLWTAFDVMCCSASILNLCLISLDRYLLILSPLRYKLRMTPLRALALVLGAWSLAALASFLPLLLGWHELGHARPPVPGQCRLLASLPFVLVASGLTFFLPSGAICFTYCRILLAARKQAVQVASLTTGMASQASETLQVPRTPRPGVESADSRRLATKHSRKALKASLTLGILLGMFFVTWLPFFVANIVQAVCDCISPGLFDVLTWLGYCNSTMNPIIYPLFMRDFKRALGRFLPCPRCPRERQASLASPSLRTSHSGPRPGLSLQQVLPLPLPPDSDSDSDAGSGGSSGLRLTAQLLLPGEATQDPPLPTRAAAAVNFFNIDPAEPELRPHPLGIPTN
row,SMILES,AC50
1,O=C(/C=C/c1ccc(O)cc1)CC(=O)/C=C/c1ccc(O)cc1,2700 nM (active)
